Compounds with a hit are over-represented: about 2.9% of the library has one in this group of screens.
S1P4 antagonist – S1P4 receptor antagonists, primary screen, cell-based; Sphingosine 1-phosphate receptor 4 (Homo sapiens), O95977; S1P4-expressing cells, antagonist mode, reporter read-out; inhibition, % at 4.98 µM; hit rate 0.26% among 220,000; AID 1510, 2009; in the data active = inhibition above about 29%;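 also: 0% = wells stimulated with agonist and 100% = vehicle wells without agonist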
Hsp70 activator – Hsp70 transcriptional activators, primary screen, cell-based, HeLa, Hsp70 promoter luciferase, luminescence, 10 µM. hit rate 0.04% among 200,000. HeLa Hsp70 promoter luciferase reporter; scaled: vehicle 0, proteasome-inhibitor control 100%. AID 1203, 2008. activation, % at 10 µM;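 active = activation above the mean across all tested compounds plus 3 SD, cutoff set per campaign, cut at about 5.5% in these data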;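 also: 100% = MG132 at 30 µM as the positive control and 0% = DMSO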
S1P3 antagonist – S1P3 receptor antagonists, primary screen, cell-based | hit rate 0.27% among 170,000 | inhibition, % at 4.98 µM | CHO S1P3 NFAT-BLA reporter, FRET fluorescence, antagonist mode | AID 485, 2006;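 active = inhibition above the plate cutoff, the mean inhibition of test wells on that plate plus 3 SD, cut at about 28% in these data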;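 also: cells challenged with S1P at its EC80 of 0.8 µM; blue over green emission ratio from cleaved BLA substrate after 4 h stimulation; 0% = S1P-stimulated wells and 100% = unstimulated DMSO-only wells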
Target sequence (Q99500 whole entry, looked up): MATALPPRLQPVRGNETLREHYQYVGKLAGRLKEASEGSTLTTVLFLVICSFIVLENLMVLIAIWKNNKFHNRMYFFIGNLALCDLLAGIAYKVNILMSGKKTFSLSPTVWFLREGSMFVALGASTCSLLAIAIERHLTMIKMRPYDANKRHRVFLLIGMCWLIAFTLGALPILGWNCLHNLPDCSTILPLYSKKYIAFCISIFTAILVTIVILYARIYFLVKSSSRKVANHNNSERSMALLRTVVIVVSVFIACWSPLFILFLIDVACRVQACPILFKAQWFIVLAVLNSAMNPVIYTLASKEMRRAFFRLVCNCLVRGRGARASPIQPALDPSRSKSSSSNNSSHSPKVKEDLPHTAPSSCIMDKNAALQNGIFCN
HSF-1 act – HSF-1 activators, primary screen, NIH3T3-HGL cells, MG132 stress, luminescence, single point. NIH3T3-HGL HSF-1 luciferase reporter, 8 h; 100% = twice DMSO control signal. activation, % at 9 µM. hit rate 1.7% among 300,000. AID 504408, 2011;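 active = mean replicate activation of at least 50% with a set share of replicates each reaching 50%; inconclusive = only one of those two conditions met; inactive = mean below 50% and too few replicates reaching it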;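 also: 0% = median of the neutral control wells and 100% = twice that signal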
S1P4 ag – S1P4 receptor agonists, primary screen, cell-based; Sphingosine 1-phosphate receptor 4 (Homo sapiens), O95977; S1P4-expressing cell line, agonist reporter assay; activation, % at 4.98 µM; hit rate 0.35% among 220,000; AID 1509, 2009; in the data active = activation above about 11%;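 also: 0% = DMSO vehicle and 100% = reference agonist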
HSF1 inhib – HSF1 inhibitors in luciferase reporter cells, primary screen, cell-based, NIH3T3, luminescence; NIH3T3-HGL HSE-luciferase, MG132-induced, luminescence 8 h; active compounds read low; activity change, negative = inhibition, % at 7.5 µM (by protocol); hit rate 0.77% among 300,000; AID 2098, 2009;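 active = more than half of replicate wells show activity change below -50%, luminescence cut by over half; inconclusive = some wells, but at most half, below -50%; inactive = no replicate well below -50%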;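 also: luciferase reports HSF-1 transcriptional activity via heat shock element; 0% = median of DMSO wells and -100% = zero luminescence signal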
Active calls of the source: *; ? = inconclusive; . = no result shown.

SMILES	S1P4 antagonist	Hsp70 activator	S1P3 antagonist	HSF-1 act	S1P4 ag	HSF1 inhib
c1ccc(CNc2nc(NCc3ccccc3)c3ccccc3n2)cc1	17	.	-6	-65	-1	-60*
O=C(CSc1nc2ccccc2s1)N1c2ccccc2Sc2ccc(Cl)cc21	4	-1	.	19	0	22
NC(=O)c1c(NC(=O)Cc2ccccc2)sc2c1CCN(Cc1ccccc1)C2	.	.	.	62*	.	35
Cc1ccc(NC(=O)NC(=S)NC(=O)c2ccccc2)cc1	-4	0	-5	54*	0	23
COc1ccc(C(CNC(=O)c2oc3ccc(C)cc3c2C)N2CCCCC2)cc1 (stereo not given)	.	.	.	-4	.	0
CCN(CC)c1ccc(/C=C2\SC(=O)N(C(C)C)C2=O)o1	21	.	6	295*	1	247
CCOC(=O)c1c(-c2ccc(C)o2)csc1NC(=S)NC(=O)N(C)C	-12	0	.	56*	0	42
CN(CC(=O)Nc1ccccc1Br)C(=O)c1cccn1C	.	.	.	-74	.	-67*
COc1ccc(CN(C)Cc2c(O)ccc3cc(Br)ccc23)cc1OC	.	.	.	114*	.	87
COc1ccc(Cn2nnnc2C(C(C)C)N(Cc2ccco2)Cc2cccs2)cc1 (stereo not given)	2	0	54*	11	0	9
COc1ccccc1C(=O)NC(=O)COC(=O)C1CC1C (stereo not given)	.	.	.	-1	.	-6
COc1ccc(NC(=O)c2ccc3ccccc3c2)cc1	.	.	.	62*	.	11
Cc1ccc(/C=C/C(=O)Nc2ccc(S(=O)(=O)Nc3cc(C)nc(C)n3)cc2)cc1	.	.	.	64*	.	39
c1ccc2nc(-c3ccc4c(c3)OCO4)ccc2c1	-20	0	-4	48	1	26
O=C(O)CSCC(=O)Nc1ccc(C2CCCCC2)cc1	-4	-1	.	-79	2	-78*
CCc1ccc(C(=O)Cn2ccsc2=N)cc1	.	.	.	46	.	12
COc1ccc(C(CNC(=O)C(CCSC)NC(=O)c2ccccc2OC)N2CCCCC2)cc1 (stereo not given)	.	.	.	9	.	1
CN1CCN(C(=O)c2cc([N+](=O)[O-])cc([N+](=O)[O-])c2)CC1	.	.	.	-72	.	-64*
C=CCn1c(C2CCCCC2)n[nH]c1=S	-11	0	-2	?	0	22
CC1CCN(Cc2c(C(=O)N/N=C/c3ccc(OC(C)C)cc3)nnn2-c2nonc2N)CC1	.	.	.	29	.	3
O=C(N/N=C/c1ccoc1)c1ccccc1F	.	.	.	0	.	6
Cc1cccc(Nc2nc(-c3ccc(O)c(O)c3)cs2)n1	.	.	.	-1	.	2
Cc1ccccc1OCC(=O)NCCCNC(=O)c1cccnc1	.	.	.	56*	.	14
CCCCC(=O)N/N=C/c1ccc(-c2ccc([N+](=O)[O-])cc2)o1	0	0	18	-12	2	4
COc1ccc(/C(C)=N/OC/C(O)=C(\C#N)c2nc3ccccc3[nH]2)cc1OC	-15	0	5	-24	-1	-17
SMILES	S1P4 antagonist	Hsp70 activator	S1P3 antagonist	HSF-1 act	S1P4 ag	HSF1 inhib
COCCNC(=O)C1CC(c2ccccc2C(F)(F)F)=NO1 (stereo not given)	.	.	.	-10	.	-3
COc1ccc(OCc2cccc(C(=O)NN)c2)cc1	-8	-1	17	-74	1	-66*
C=CCc1cccc(CNc2nc3ccccc3n2CC)c1O	0	0	38	28	-1	13
C=CCN=c1scc(-c2ccccc2)n1/N=C/c1ccccn1	-11	0	4	52*	3	38
CC(=O)NC(c1ccc(C)cc1)c1cc(Cl)c2cccnc2c1O (stereo not given)	.	.	.	-85	.	-83*
CCCNC(=O)c1cccc(COCC(F)(F)F)c1	-14	0	.	-69	0	-63*
COc1cc(NC(=O)COC(=O)c2cnccn2)c(C)cc1[N+](=O)[O-]	-5	.	-1	0	0	-4
CCOC(=O)NC(=S)Nc1ccc(OC)cc1	-2	0	-1	-3	0	1
CCN1CCN(C(=O)C2CCN(S(=O)(=O)c3ccc(SC)cc3)CC2)CC1	.	.	.	-5	.	-2
CCC1(C)N=C(N)Nc2nc3cc(C)c(C)cc3n21 (stereo not given)	-15	.	0	71*	3	24
CCOc1ccccc1/C=C/c1onc(C)c1S(=O)(=O)N1CCC(C(=O)N(CC)CC)CC1	.	.	.	-70	.	-60*
O=C(CN1C(=O)NC2(CCCCC2)C1=O)NCc1cccs1	-1	0	-10	1	-2	-6
O=C(NCC1CCCN1S(=O)(=O)c1cccs1)c1cccc(Cl)c1 (stereo not given)	.	.	.	-2	.	-3
COc1ccc(OC)c(CNC(=O)CCn2c(=O)c3cccn3c3ccc(F)cc32)c1	.	.	.	19	.	3
Cc1ccc(C(c2sc3ncnn3c2O)N2CC(C)CC(C)C2)cc1 (stereo not given)	-13	0	11	-67	1	-58*
CCC(C)NC(=O)CS(=O)(=O)Cc1nc(-c2cccc(OC)c2)oc1C (stereo not given)	-8	0	85*	-4	1	-5
CC(C)(C)c1ccc(/C=N/Nc2cccc(C(=O)O)c2)cc1	-7	0	-6	-64	-1	-57*
CCOC(=O)C1CCN(C(=O)c2ccc3c(Cl)c4c(nc3c2)CCCC4)CC1	.	.	.	316*	.	261
Cc1cccc(C(=O)NC2CCN(C(=O)Nc3ccc(F)cc3)CC2)c1	.	.	.	-63	.	-54*
CCCCCc1ccc(-c2nnc(N)s2)cc1	-7	0	-2	?	1	32
COc1c(C)cc(C(=O)C2CCCN(Cc3c(C)n(C)n(-c4ccccc4)c3=O)C2)cc1C (stereo not given)	12	0	13	2	-1	2
COc1ccc(S(=O)(=O)N2CCCC2)cc1C(=O)O	.	.	.	15	.	2
CCOc1cc(NC(=O)CC(C)C)c(OCC)cc1NC(=O)CCn1nnc2ccccc21	8	0	.	57*	0	12
O=C(Nc1ccccn1)c1csc2c1CCCC2	0	0	-12	53*	2	43
O=C1S/C(=C/c2ccc(N3CCOCC3)o2)C(=O)N1Cc1c(F)cccc1Cl	-2	0	.	102*	1	94
CN1C2CCC1CC(NC(=O)c1cc(Cl)cc3[nH]cnc13)C2 (stereo not given)	.	.	.	-14	.	6
CCCn1c(N)c(C(=O)CSc2nc3ccccc3c(=O)n2Cc2ccccc2)c(=O)[nH]c1=O	2	0	-9	-89	0	-84*
